Experimental data taken from PubChem BioAssay AID1159580 (chemical genetic matrix, 2015).
Where “and” joins values, the source holds several entries; their conditions need not be identical. Identical values can stand only once. The campaign covered roughly 5,500 compounds. About 2,000 (36%) were called active. Another 18% or so got no clear call; they are omitted. Cut-off read from the data, not from the text of the source: active = normalized growth mostly below about 0.91 (no sharp cut-off); inconclusive = no clear call, values can overlap the other calls; inactive = mostly above about 0.92. The list shows a part of the results.

Assay: chemical genetic growth profiling, strain panel (AID 1159580);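 note: tested at 20 µM; growth read once vehicle control cultures reached saturation at 30 °C; 1 = growth at the plate median or of vehicle wells; lower values mean less growth of the strain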
Conditions: S. cerevisiae deletion strains, growth OD

Measured: normalized growth

COC(=O)[C@@H]1C(O)CC[C@H]2CN3CCc4c([nH]c5ccccc45)[C@@H]3C[C@@H]21 (some centres not stated)
inactive: locus YAL013W, strain DEP1, stronger effect = lower value 0.998 | locus YAL021C, strain ccr4, stronger effect = lower value 1.01 | locus YAL026C, strain drs2, stronger effect = lower value 1.01 | locus YAL030W, strain snc1, stronger effect = lower value 1.01 | locus YBL061C, strain skt5, stronger effect = lower value 1.01 | locus YBR009C, strain hhf1, stronger effect = lower value 0.998 | locus YBR021W, strain FUR4, stronger effect = lower value 1.01 | locus YBR023C, strain chs3, stronger effect = lower value 1.02 | locus YBR171W, strain sec66, stronger effect = lower value 1.02 | locus YBR229C, strain ROT2, stronger effect = lower value 0.99 | locus YBR231C, strain swc5, stronger effect = lower value 0.999 | locus YBR279W, strain paf1, stronger effect = lower value 1.02 | locus YCL011C, strain gbp2, stronger effect = lower value 1.01 | locus YCL016C, strain dcc1, stronger effect = lower value 1.02 | locus YCL029C, strain bik1, stronger effect = lower value 0.993 | locus YCL061C, strain MRC1, stronger effect = lower value 1.01 | locus YCL069W, strain vba3, stronger effect = lower value 1.01 | locus YCR088W, strain abp1, stronger effect = lower value 1.01 | locus YDL005C, strain med2, stronger effect = lower value 1.01 | locus YDL035C, strain GPR1, stronger effect = lower value 0.994 | locus YDL040C, strain nat1, stronger effect = lower value 1.01 | locus YDL074C, strain BRE1, stronger effect = lower value 1.01 | locus YDL101C, strain DUN1, stronger effect = lower value 0.99 | locus YDL134C, strain PPH21, stronger effect = lower value 0.996 | locus YDL185W, strain tfp1, stronger effect = lower value 0.971 | locus YDL192W, strain arf1, stronger effect = lower value 0.983 | locus YDR001C, strain nth1, stronger effect = lower value 1.02 | locus YDR069C, strain doa4, stronger effect = lower value 0.999 | locus YDR101C, strain arx1, stronger effect = lower value 1 | locus YDR137W, strain rgp1, stronger effect = lower value 1.02 | locus YDR150W, strain NUM1, stronger effect = lower value 0.973 | locus YDR159W, strain sac3, stronger effect = lower value 0.996 | locus YDR162C, strain NBP2, stronger effect = lower value 1.02 | locus YDR195W, strain ref2 1.02 | locus YDR297W, strain sur2, stronger effect = lower value 1.03 | locus YDR318W, strain mcm21, stronger effect = lower value 0.981 | locus YDR334W, strain swr1, stronger effect = lower value 1.02 | locus YDR335W, strain msn5, stronger effect = lower value 1.02 | locus YDR388W, stronger effect = lower value 0.999 | locus YDR392W, strain spt3, stronger effect = lower value 0.92 | locus YDR502C, strain sam2, stronger effect = lower value 1.01 | locus YEL003W, strain gim4, stronger effect = lower value 1.02 | locus YEL037C, strain rad23, stronger effect = lower value 1.03 | locus YEL061C, strain CIN8 (second series), stronger effect = lower value 1.02 | locus YEL061C, strain CIN8, stronger effect = lower value 0.998 | locus YER015W, strain faa2, stronger effect = lower value 1.01 | locus YER016W, strain bim1, stronger effect = lower value 1.02 | locus YER110C, stronger effect = lower value 0.982 | locus YER111C, strain swi4, stronger effect = lower value 1.01 | locus YER155C, strain BEM2 (second series), stronger effect = lower value 1.01 | locus YER155C, strain BEM2, stronger effect = lower value 0.992 | locus YER167W, strain BCK2, stronger effect = lower value 0.979 | locus YFR010W, strain ubp6, stronger effect = lower value 1.01 | locus YGL078C, strain dbp3, stronger effect = lower value 0.982 | locus YGL086W, strain mad1, stronger effect = lower value 0.955 | locus YGL167C, strain pmr1, stronger effect = lower value 1.01 | locus YGL173C, strain kem1, stronger effect = lower value 1 | locus YGL227W, strain vid30, stronger effect = lower value 1.02 | locus YGL240W, strain doc1, stronger effect = lower value 0.992 | locus YGL248W, strain PDE1, stronger effect = lower value 0.982 | locus YGL253W, strain hxk2, stronger effect = lower value 1.02 | locus YGR078C, strain PAC10, stronger effect = lower value 1 | locus YGR135W, strain pre9, stronger effect = lower value 1.01 | locus YGR229C, strain SMI1, stronger effect = lower value 1.03 | locus YGR252W, strain gcn5, stronger effect = lower value 1.01 | locus YHR013C, strain ard1, stronger effect = lower value 1.02 | locus YHR027C, strain rpn1, stronger effect = lower value 1.02 | locus YHR030C, strain SLT2, stronger effect = lower value 0.991 and 1.02 | locus YHR079C, strain IRE1 (second series), stronger effect = lower value 1.01 | locus YHR079C, strain IRE1, stronger effect = lower value 1.02 | locus YHR094C, strain hxt1, stronger effect = lower value 0.974 | locus YHR129C, strain ARP1, stronger effect = lower value 0.998 | locus YHR142W, strain chs7, stronger effect = lower value 1.02 | locus YHR200W, strain rpn10, stronger effect = lower value 0.988 | locus YIL066C, strain RNR3, stronger effect = lower value 0.984 | locus YIL073C, strain SPO22, stronger effect = lower value 0.915 | locus YIL125W, strain kgd1, stronger effect = lower value 0.981 | locus YIR030C, strain dcg1, stronger effect = lower value 0.994 | locus YJL092W, strain hpr5, stronger effect = lower value 1.01 | locus YJL095W, strain BCK1 (second series), stronger effect = lower value 1 | locus YJL095W, strain BCK1, stronger effect = lower value 1.03 and 1.02 | locus YJL115W, strain asf1, stronger effect = lower value 1.02 | locus YJL129C, strain trk1, stronger effect = lower value 1.03 | locus YJL134W, strain LCB3, stronger effect = lower value 0.985 | locus YJL154C, strain vps35, stronger effect = lower value 1.02 | locus YJL164C, strain tpk1, stronger effect = lower value 0.999 | locus YJL166W, strain qcr8, stronger effect = lower value 1.01 | locus YJL168C, strain set2, stronger effect = lower value 1 | locus YJL187C, strain SWE1 (second series), stronger effect = lower value 0.995 | locus YJL187C, strain SWE1, stronger effect = lower value 1.01 | locus YJR043C, strain POL32, stronger effect = lower value 0.998 | locus YJR066W, strain TOR1, stronger effect = lower value 0.954
